Several values for one entry are separate records, joined by “and”; a condition that tells them apart may be missing. Identical values can stand only once. Records with an inconclusive call do not appear. Where a call stands in place of a potency, no number is given. Activity calls are given as the source filed them. The call rests on the fitted dose curve; in most records, active means well fitted cell-killing curve with a large enough effect in the repeat runs; inconclusive means weak or mixed curves, or effect the other way; inactive means flat fitted curve, though single readings scatter.
Potency means the concentration at half of the fitted maximal effect.

The nature of the test: qHTS assay to identify small molecule agonists of the androgen receptor (AR) signaling pathway in the presence of an antagonist - cell viability counter screen (AID 1259379). Further: nearly all actives have a fitted effect of over 25% in size. The conditions noted are these: MDA-kb2 viability, CellTiter-Fluor, 16 h; series mostly up to 92.4 µM. An excerpt:
National Center for Advancing Translational Sciences [NCATS]
NIH Chemical Genomics Center [NCGC]
U.S. Environmental Protection Agency [EPA]
National Institutes of Environmental Health Sciences [NIEHS]
National Toxicology Program [NTP]
U.S. Food and Drug Administration [FDA]
Androgen receptor (AR) is an important member of nuclear receptor family. Its signaling plays a critical role in AR-dependent prostate cancer and other androgen related diseases. Considerable attention has been given in the past decades to develop methods to study and screen for the environmental chemicals that have the potential to interfere with metabolic homeostasis, reproduction, developmental and behavioral functions. Therefore AR binding assay for screening against androgen agonists and antagonists can be used to identify potential endocrine disruptors.
MDA-kb2 cells (from ATCC, deposited by Wilson et al.) are human breast carcinoma cells that were stably transfected with a luciferase reporter gene under control of the MMTV promoter that contains response elements for both androgen receptor (AR) and glucocorticoid receptor (GR). This particular screening for measuring luciferase reporter gene activity using MDA-kb2 cells against Tox21 10K library compounds is a confirmation study on agonist mode screening in the presence of AR-antagonist compound (Nilutamide) at 3.0uM final concentration. The cytotoxicity of the compounds was tested in parallel by measuring the cell viability using CellTiter-Fluor assay system (Promega, Madison, WI) in the same wells.
Tox21 Assay Protocol Summary:
MDA-kb2 cells (cells cultured without CO2) were dispensed at 3,000 cells/well in 4uL of culture medium into white wall/solid-bottom 1536-well plates (Corning Life Sciences, Corning, NY) using a Multidrop Combi (Thermo Fisher Scientific Inc., Waltham, MA) dispenser. The assay plates were incubated at 37C and 0% CO2 for 5hr. One uL of 3.0uM (final concentration) Nilutamide or assay buffer was added using two separate tips of Flying Reagent Dispenser (FRD, Aurora Discovery, San Diego, CA). Then 23nL of compounds dissolved in DMSO at 15 concentrations and positive controls were transferred to the assay plates using a Pintool station (Wako, San Diego, CA). The assay plates were incubated at 37C and 0% CO2 for 16 hr. After 15hr incubation at 37C, 1uL/well CellTiter-Fluor reagent (Promega Corporation) was added to each well of the assay plates using FRD. After 1hr incubation at 37C and 0% CO2, the fluorescence signal was measured using a ViewLux plate reader (PerkinElmer, Shelton, CT).
Turning to `CCCCCOc1ccccc1/C(=C\SC)n1ccnc1`, the Potency entry was “inactive”. As to `C1CCCC1`, the Potency result is “inactive”. The value for `N#CSc1ccc(N)c([N+](=O)[O-])c1` was 54.8 µM (active). The value for `Nc1nc2ccccc2n1Cc1ccc(F)cc1` was 26.6 µM (active); that for `CCCCC(CC)COP(=O)(O)OCC(CC)CCCC` (stereo not given) was “inactive”. Next, `CCCCCCCCCCCCCCCS(=O)(=O)Oc1ccccc1`: “inactive”.

For `O=C(OCC(COC(=O)c1ccccc1)(COC(=O)c1ccccc1)COC(=O)c1ccccc1)c1ccccc1`, the Potency result was “inactive”. Take `CCOc1ccc2nc3cc(N)ccc3c(N)c2c1`: the Potency entry was “inactive”.

`CCN(CC)CCCC(C)Nc1c2ccc(Cl)cc2nc2ccc(OC)cc12` (stereo not given): the Potency is 11.9 µM (active). Next, `CCCCCCCCn1sc(Cl)c(Cl)c1=O`: 27.3 µM (active). The value for `O=c1[nH]cnc2nc[nH]c12` was “inactive”. Next, `O=C(Oc1cccc2cccnc12)c1ccccc1`: “inactive”.

As for `Cc1cccc(CN2CCN(C(c3ccccc3)c3ccc(Cl)cc3)CC2)c1` (stereo not given), the Potency entry is “inactive”. Next, `CCc1cc(Cc2cc(CC)cc(C(C)(C)C)c2O)c(O)c(C(C)(C)C)c1`: 54.5 µM (active). Regarding `CN1CCC(Nc2ncc3ncnc(Nc4ccc(F)c(Cl)c4)c3n2)CC1`, the Potency result was “inactive”. The value for `CSc1ccc(/C=C2/C(C)=C(CC(=O)O)c3cc(F)ccc32)cc1` was “inactive”. Consider `CCCCCOC(=O)CCCC`, for which the Potency result is “inactive”. With `C[n+]1cc2c3c(ccc2c2ccc4cc5c(cc4c21)OCO5)OCO3`, the Potency is 11.6 µM (active).

Consider `CN(C)[C@@H]1C(=O)C(C(N)=O)=C(O)[C@@]2(O)C(=O)C3=C(O)c4c(O)cccc4C[C@H]3C[C@@H]12`, for which the Potency result was “inactive”. The value for `COc1cc(-c2nc(NC(=O)c3cc4cc(C)cc(C)c4n3CC(=O)O)sc2CCC2CCCCC2)c(OC)cc1Cl` was 56 µM (active). As for `CC(C)(C)c1ccc(C(=O)O)cc1`, the Potency entry was “inactive”. The value for `CC/C(=C(\c1ccc(O)cc1)c1ccc(OCCN(C)C)cc1)c1ccccc1` was 61.3 µM (active). The value for `Cc1ccc2oc(CN(Cc3ccccc3)C(=O)Nc3c(F)cc(F)cc3F)c(-c3ccc(Cl)cc3)c2c1` was “inactive”; that for `CCCCCCCCCCn1cc[n+](CCCCCCCCCC)c1C` was 24.4 µM (active); that for `Cc1cccc(S(=O)(=O)O)c1C` was “inactive”. Regarding `CCc1oc2ccccc2c1C(=O)c1cc(Br)c(O)c(Br)c1`, the Potency result was “inactive”. For `CC(C)OC(=O)c1cc2c(OCC(O)CNC(C)(C)C)cccc2[nH]1` (stereo not given), the Potency entry was “inactive”. In the case of `CC1=NC(C)OC1C` (stereo not given), the Potency entry is “inactive”.

For the molecule `CCN(C(=O)c1cc(C)cc(OC[C@H](C)Nc2ccncc2)c1)C(C)C`, the Potency entry is “inactive”.

`Cc1onc(-c2ccccc2Cl)c1C(=O)N[C@@H]1C(=O)N2[C@@H]1SC(C)(C)[C@@H]2C(=O)O`: the Potency result is “inactive”.

Regarding `Cc1cc(O)c2ccccc2c1O`, the Potency is 26.6 µM (active). Next, `CC(C)(C)CC(C)(C)c1ccc(OCCOCC[N+](C)(C)Cc2ccccc2)cc1`: 27.3 µM (active) and 21.1 µM (active); `CCC(Cl)C(Cl)C(Cl)CC(Cl)C(Cl)C(C)Cl` (stereo not given): “inactive”.

As to `O=C(NOCC1CC1)c1ccc(F)c(F)c1Nc1ccc(I)cc1Cl`, the Potency was 29.8 µM (active). Next, `CNc1ccc(O)cc1`: 61 µM (active). Next, `Cc1onc(-c2c(Cl)cccc2Cl)c1C(=O)N[C@@H]1C(=O)N2[C@@H]1SC(C)(C)[C@@H]2C(=O)O`: “inactive”; `Clc1ccc2cc3ccccc3cc2c1`: “inactive”; `CCOC(=O)/C=C(C)/C=C/C=C(C)/C=C/c1c(C)cc(OC)c(C)c1C`: “inactive”. Next, `Cc1ccc(-n2nc(C(C)(C)C)cc2NC(=O)Nc2ccc(OCCN3CCOCC3)c3ccccc23)cc1`: “inactive”. On to `c1ccc(CSCc2ccccc2)cc1`, for which the Potency entry is “inactive”.

Values taken from PubChem BioAssay (Tox21).
